This is an account of results in article PMC3795721, “Screening for Protein-DNA Interactions by Automatable DNA-Protein Interaction ELISA”.

The target in the assay is AT4G31550 (Arabidopsis thaliana, UniProt Q9SV15 228-325). In words: DPI-ELISA; DPI-ELISA, streptavidin 384-well plate, 1-2 pmol biotinylated dsDNA per well, crude native E. coli extract, anti-His detection; buffer as in Brand et al. [46],; high values mean tight binding. Particulars: tags: C-terminal His (pET-DEST42); label: 5' biotin on forward strand; dsDNA, one strand shown.
Sequence of AT4G31550 (Q9SV15 228-325): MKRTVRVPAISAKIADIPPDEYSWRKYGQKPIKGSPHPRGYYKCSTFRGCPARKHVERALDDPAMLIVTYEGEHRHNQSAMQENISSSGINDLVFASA
AAAAAAGGCGGTCGTAGTTGTGGGAGAAAA registered a binding signal of 1.14 ± 0.0849 absorbance.

Take AAAAAAGTGTTAGATTGTAGTTGATAAAA: the binding signal was 0.675 ± 0.106 absorbance.

Sequence AAAAAACCGACCTGCACGTCGCTGCTAAAA registered a binding signal of 0.505 ± 0.106 absorbance.

The sequence AAAAAAGCTTCGCGCCAGCGGGAAAA came in with a binding signal of 0.695 ± 0.0636 absorbance.

The sequence AAAAAAGGCCGTTGGACCTCGGTCTAAAAA gave a binding signal of 0.66 ± 0.0707 absorbance.

Sequence AAAAAATAATATCGATACTCATGCCCAAAA had a binding signal of 0.685 ± 0.134 absorbance.

AAAAAAGCCATCATGGTTAGTGTACAAAAA had a binding signal of 0.665 ± 0.148 absorbance.

AAAAAATCCACGACTCAGCAGCTCTTAAAA: the binding signal came to 0.68 ± 0.0707 absorbance.

For AAAAAAAGTTGTACTTATTATACTTTAAAA, the binding signal amounted to 0.53 ± 0.113 absorbance.

AAAAAAGCCTTTACCCTTGTTCCTCTAAAA: the binding signal was determined as 0.69 ± 0.17 absorbance.

In the case of AAAAAAGCATATCTTCAGAACTTGCCAAAA, the binding signal was determined as 0.625 ± 0.0778 absorbance.

For the sequence AAAAAATATCATTGTTACCGTTGCTAAAAA, the binding signal was 0.465 ± 0.12 absorbance.

The sequence AAAAAATTTATACTTGATCCTGGCTTAAAA registered a binding signal of 0.575 ± 0.0636 absorbance.

Take AAAAAAGATGATTAGTAATTGCGGAAAAAA: the binding signal came to 0.75 ± 0.0849 absorbance.

Consider AAAAAACTGGATGCGCTCACCAGTTAAAAA, for which the binding signal was 0.52 ± 0.099 absorbance.

As for AAAAAAGACCGCAGCAAGAATTAAATAAAA, the binding signal was 0.49 ± 0.141 absorbance.

AAAAAACACTTAACTGAGTGGGATTGAAAA showed a binding signal of 0.705 ± 0.134 absorbance.

The sequence AAAAAATCCCCCCGTTTCACTCTTGCAAAA registered a binding signal of 0.66 ± 0.141 absorbance.

The sequence AAAAAATATGCTACTCCACCTTGATGAAAA showed a binding signal of 0.67 ± 0.156 absorbance.

As to AAAAAATCGGTACGCACCCCGGACTCAAAA, the binding signal came to 0.73 ± 0.184 absorbance.

Sequence AAAAAACTCCCTCTCCTCTGTCTTCCAAAA had a binding signal of 0.635 ± 0.106 absorbance.

Sequence AAAAAAAGGGTCCGGTGCATACATGTAAAA gave a binding signal of 0.57 ± 0.156 absorbance.

AAAAAAGTGTTTGTGCTTCTCTCTGTAAAA: the binding signal is 0.58 ± 0.0707 absorbance.

As to AAAAAATCTTCTTGTTTCTTATTTCTAAAA, the binding signal worked out at 0.625 ± 0.12 absorbance.

Sequence AAAAAAGAGAATTGTCAGTGCCCAACAAAA came in with a binding signal of 0.705 ± 0.106 absorbance.

With AAAAAATGGTCGTCGTACTCGTGGTCAAAA, the binding signal was 2.96 ± 0.424 absorbance.

With AAAAAAAATCTTAGCTCTATCTCATCAAAA, the binding signal was 0.68 ± 0.113 absorbance.

AAAAAAACTATAGTCTTTGTCATGATAAAA: the binding signal was found to be 0.64 ± 0.0707 absorbance.

For AAAAAATAGACCCTGACCCACCATTGAAAA, the binding signal is 0.71 ± 0.113 absorbance.

With AAAAAAGTTGCCGACGATTGCGGGTTAAAA, the binding signal is 0.735 ± 0.163 absorbance.

For the sequence AAAAAATCTAGGGGTACCTATTTGGCAAAA, the binding signal stood at 0.675 ± 0.12 absorbance.

With AAAAAATGGTACTCAGAGTTATAGACAAAA, the binding signal was determined as 0.66 ± 0.141 absorbance.

Turning to AAAAAAAGTTACCAGTACGCGTCGGGAAAA, the binding signal is 0.64 ± 0.141 absorbance.

Turning to AAAAAATTAGGACCATCCCCACTAGGAAAA, the binding signal came to 0.69 ± 0.0707 absorbance.

AAAAAAGGTCTGGACGATCACCGGGAAAAA came in with a binding signal of 0.565 ± 0.12 absorbance.

With AAAAAACTTGCTCCTCCGTTTTACTCAAAA, the binding signal stood at 0.775 ± 0.276 absorbance.

For the sequence AAAAAAGTGCACGACCCATTTATATAAAAA, the binding signal is 0.5 ± 0.099 absorbance.

As for AAAAAAAAGGACATTTTTTCTTTTTGAAAA, the binding signal is 0.515 ± 0.0636 absorbance.
